Compound activity from PubChem.
Shown are actives, neighbours in structure and some others; about 1.8% of the full set was active somewhere.
Myeloid diff 2 – myeloid differentiation induction. ER-HoxA9 myeloid progenitors, lysozyme-GFP differentiation, flow cytometry. 360,000 compounds, 1% hits. AID 624256. calls only at 10 µM;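 active = normalized GFP-positive differentiation at or above the plate's own cutoff, the solvent-only control mean plus 3 SD; inconclusive = no clear call, values can overlap the other calls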;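 also: cells exposed to compound for four days before flow analysis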
Exocytosis inh – blocks lytic granule exocytosis | inhibition, % at 10 µM | TALL-104 LAMP-1 surface exposure, flow cytometry; cells stimulated with thapsigargin and PMA | AID 651702 | 360,000 compounds, 0.66% hits;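 active = inhibition above about 55%, limit read from the data; inconclusive = no clear call, values can overlap the other calls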
ABCB6 inh 2 – human ABCB6 transporter inhibition. 360,000 compounds, 0.19% hits. K562-ABCB6 porphyrin accumulation, flow cytometry, 1 h; active compounds read low. fluorescence ratio to DMSO, % at 10 µM. Q9NP58;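 active = fluorescence ratio to DMSO below 75%, the collection mean minus 3 SD; inconclusive = too few cells collected in the well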;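 also: signal is porphyrin accumulated inside mitochondria; lower ratio means ABCB6 inhibition with less porphyrin fluorescence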
Target sequence (Q9NP58 whole entry, looked up): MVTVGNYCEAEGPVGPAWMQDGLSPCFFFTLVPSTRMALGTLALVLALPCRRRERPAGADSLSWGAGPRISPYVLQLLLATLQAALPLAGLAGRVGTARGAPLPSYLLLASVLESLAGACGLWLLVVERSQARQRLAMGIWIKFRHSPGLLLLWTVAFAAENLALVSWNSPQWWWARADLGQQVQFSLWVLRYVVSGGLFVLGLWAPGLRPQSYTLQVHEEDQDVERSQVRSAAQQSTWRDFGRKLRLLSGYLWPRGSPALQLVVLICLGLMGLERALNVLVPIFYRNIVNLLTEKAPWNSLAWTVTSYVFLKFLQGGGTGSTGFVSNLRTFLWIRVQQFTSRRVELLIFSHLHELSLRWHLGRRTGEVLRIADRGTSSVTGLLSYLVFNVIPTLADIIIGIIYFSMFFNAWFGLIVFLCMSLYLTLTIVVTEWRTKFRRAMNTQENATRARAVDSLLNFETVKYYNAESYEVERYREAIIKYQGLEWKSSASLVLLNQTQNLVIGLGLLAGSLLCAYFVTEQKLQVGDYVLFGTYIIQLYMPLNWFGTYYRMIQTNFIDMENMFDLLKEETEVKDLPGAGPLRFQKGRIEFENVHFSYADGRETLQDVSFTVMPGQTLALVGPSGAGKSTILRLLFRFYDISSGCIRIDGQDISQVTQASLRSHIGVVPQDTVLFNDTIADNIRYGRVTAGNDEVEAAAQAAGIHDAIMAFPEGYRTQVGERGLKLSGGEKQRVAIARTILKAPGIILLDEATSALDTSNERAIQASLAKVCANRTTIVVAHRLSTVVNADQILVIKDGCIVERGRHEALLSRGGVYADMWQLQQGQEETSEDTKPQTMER
Myeloid diff CP1 – myeloid differentiation induction | 2,300 compounds, 2% hits | calls only | ER-HoxA9 myeloid progenitors, GFP/Mac1 double-positive flow | shares compounds with Myeloid diff 2;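 active = share of green or green-and-red cells above 9 and 9% in run 1 or 4 and 3% in run 2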
GFP autofluor – compound fluorescence in myeloid differentiation counter-screen. ER-HoxA9 myeloid progenitors, no estrogen, GFP autofluorescence flow cytometry; vehicle wells 0%, positive control 100%. AID 651707. fluorescence response, % (no concentration beside the values). 2,300 compounds, 7.4% hits. shares compounds with Myeloid diff 2;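 active = over 5% cells positive for green fluorescent reporter, or over 2% positive for both it and APC stain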
Numbers stand for hits; - = inactive; ? = inconclusive; . = no result shown; + = active, no number.

SMILES	Myeloid diff 2	Exocytosis inh	ABCB6 inh 2	Myeloid diff CP1	GFP autofluor
CCCCN(C)C1=Nc2cccc3cccc1c23	+	-	-	-	-
C=CCN1C(=O)C2(NNc3ccccc3O2)c2ccccc21 (stereo unspecified)	-	-	-	-	94.9
O=C(Cn1cnc2c(NC(=O)OCc3ccccc3)ncnc21)NCCN1CCOCC1	-	-	-	.	.
Cc1ccc(-n2nnnc2-c2cccs2)cc1[N+](=O)[O-]	-	-	-	.	.
O=C(C1=NOC2(C1)C(=O)Nc1ccccc12)N1CCCCC1 (stereo unspecified)	-	-	-	.	.
O=[N+]([O-])c1ccc(COc2cccc(CNc3ccc(Br)cc3)c2)cc1	-	-	-	.	.
Cc1cc2c(cc1C)-c1nnnn1C(N1CCCC1)C(=O)N2 (stereo unspecified)	-	-	.	.	.
C[C@]12C=CC(=O)C=C1CC[C@H]1[C@@H]3C[C@@H](O)[C@](O)(C(=O)CO)[C@@]3(C)C[C@H](O)[C@@]12F	-	-	-	-	-
COCCN1C(=O)N[C@@H](c2cccc(C(F)(F)F)c2)[C@@H](C(=O)OC)[C@H]1C	-	-	-	.	.
Cc1ccc(OCCCC(=O)N(C)CC(=O)Nc2c(C)cccc2C)cc1	-	-	-	.	.
CCOC(=O)c1cnc2ccc(C(=O)OC)cc2c1Nc1ccc2c(c1)OCCO2	.	-	-	-	-
COc1cc(NC(=O)c2cc(S(=O)(=O)N3CCCCC3)ccc2N2CCOCC2)cc(OC)c1	+	-	-	-	-
Cn1c(=O)oc2cc(S(=O)(=O)NC3CCCCC3)ccc21	-	-	-	.	.
COc1cc(/C=C/C(=O)OCC(=O)N2CCC(C)CC2)ccc1O	-	-	-	.	.
COc1ccc(/C=C\C(=O)c2c(O)ccc3c(C)cc(=O)oc23)cc1OC	-	-	-	-	-
C[C@H](CO)N1C[C@H](C)[C@@H](CN(C)C(=O)NC2CCCCC2)Oc2ccc(NS(=O)(=O)c3ccc(F)cc3)cc2C1=O	-	-	-	.	.
CCC(/C=C1\Sc2ccc(OC)cc2N1CC)=C\c1sc2ccc(OC)cc2[n+]1CCCS(=O)(=O)[O-]	-	-	-	.	.
O=C(c1ccccc1)c1ccc2ccccc2c1	-	-	-	.	.
CCCCNC(=O)C1(C)CCN1C(=O)c1cccnc1Oc1ccccc1 (stereo unspecified)	-	-	-	.	.
COc1cccc(NC(=O)CCN2C(=O)c3ccccc3S2(=O)=O)c1	-	-	-	.	.
CCCCOC(=O)C(C#N)c1nc2ccccc2nc1N1CCN(Cc2ccc3c(c2)OCO3)CC1 (stereo unspecified)	+	-	-	-	-
C/C(=N\NC(=O)COc1cccc2ccccc12)c1cccs1	-	-	-	.	.
CSc1nnc(CCNS(=O)(=O)c2ccccc2Br)n1C	-	-	-	.	.
CCCCNC(=O)CCc1nc2cccnc2n1Cc1ccc(OC)cc1	-	-	-	.	.
Nc1nc(Nc2cccc(Cl)c2)n[nH]1	-	-	-	.	.
SMILES	Myeloid diff 2	Exocytosis inh	ABCB6 inh 2	Myeloid diff CP1	GFP autofluor
COc1cc(OC)c2c(-c3ccccc3)cc(=O)oc2c1C(CCN1CCCC(C)C1)c1ccc2c(c1)OCO2 (stereo unspecified)	-	-	-	-	-
CC1=Nc2cc(C(=O)NCC3CCCO3)ccc2Sc2ccc(Br)cc21 (stereo unspecified)	-	-	-	-	-
Cc1ccc(-c2nc3c(c(=O)[nH]c(=O)n3Cc3ccccc3)n2Cc2ccccc2)o1	-	-	-	.	.
COc1cccc(C(=O)OCC(=O)Nc2cc(C)c(C)cc2[N+](=O)[O-])c1	-	-	-	.	.
CC(=O)c1c(C)[nH]c(C(=O)CN2CCN(S(=O)(=O)c3ccccc3F)CC2)c1C	-	-	-	.	.
COc1ccc(C(=O)NC(=S)Nc2ccc(S(=O)(=O)Nc3cc(OC)nc(OC)n3)cc2)cc1	+	-	-	-	-
CC(C)(C)NC(=O)C(c1ccc(-c2ccccc2)cc1)N(C[C@H]1CC[C@@H]([C@@H]2CC[C@H](CO)O2)O1)C(=O)c1ccc(C(C)(C)C)cc1 (stereo partly specified)	-	-	-	-	-
O=C(O)COc1ccccc1/C=N/NC(=O)CNC(=O)c1ccco1	-	-	-	.	.
CC(C)Nc1nc(NCCN2CCCC2)c2sc(-c3ccccc3)cc2n1	+	-	-	-	-
O=C(Nc1ccccc1Cl)Nc1ccccc1Cl	-	-	-	.	.
COc1ccc(S(=O)(=O)n2ccc(C(C)Oc3ccc(-c4ccccc4)c(F)c3)n2)cc1 (stereo unspecified)	-	-	-	.	.
Cc1ccc(-n2nc3ccc(N)cc3n2)c(C)c1	-	-	-	.	.
O=C(Nc1ccc(C(=O)N2CCOCC2)cc1)c1ccccc1Cl	-	-	-	.	.
Cc1sc(NC(=O)c2ccccc2)c(C(c2ccccn2)N2CCN(CCO)CC2)c1C (stereo unspecified)	-	-	-	-	-
COc1cccc(CN(C(=O)c2ccc([N+](=O)[O-])cc2)C2CCS(=O)(=O)C2)c1 (stereo unspecified)	-	-	-	.	.
NNC(=O)c1[nH]c2ccc(Cl)cc2c1-c1ccccc1	-	-	-	-	-
Nc1cccc2c1C(=O)N(CC(=O)NC13CC4CC(CC(C4)C1)C3)C2=O	-	-	-	.	.
CCCCCCSC1=C(C#N)C(c2ccccc2)CC(=O)N1 (stereo unspecified)	-	-	-	.	.
Nc1c(C(=O)O)sc2nc(-c3ccccc3)cc(-c3ccccc3)c12	-	-	-	.	.
CCC(C)c1c(O)nc(SCC(=O)N2CCOCC2)[nH]c1=O (stereo unspecified)	-	-	-	-	-
COc1ccccc1CN1CCNC(=O)C1CC(=O)NCc1cn(C)nc1C (stereo unspecified)	-	-	-	.	.
C=CCN(c1ccccc1OC)S(=O)(=O)c1ccc(Cl)c(C(=O)NCc2ccco2)c1	+	-	-	-	-
COc1cc(/C=N/NC(=O)c2cc(-c3cccn3C)n[nH]2)cc(OC)c1OC	-	-	-	.	.
CC(NCCC(Cc1ccccc1)c1ccco1)c1ccccc1 (stereo unspecified)	-	-	-	.	.
CCCN(C)C1CN(Cc2cn(Cc3ccccc3)nn2)S(=O)(=O)C1 (stereo unspecified)	-	-	-	.	.
SMILES	Myeloid diff 2	Exocytosis inh	ABCB6 inh 2	Myeloid diff CP1	GFP autofluor
Cc1cc(C)c(NC(N)=S)c(C)c1	-	-	-	.	.
CN(C)CCNc1cnn(-c2ccccc2)c(=O)c1Cl	-	-	-	.	.
CCCCON1C(=O)c2cccc3cccc(c23)C1=O	-	-	-	.	.
Cc1ccc(CCNC(=O)C2CCC(=O)N(Cc3ccccc3F)C2)o1 (stereo unspecified)	-	-	-	.	.
COc1ccc(CN2CC[C@H]3C=CC[C@@H](C(=O)Nc4ccc(Cl)c(C(F)(F)F)c4)[C@H]3C2=O)cc1OC	-	-	-	-	-
COCCCNC(=O)CC1C[C@H](C(=O)N2CCOCC2)[C@@]2(C)c3[nH]c4ccc(OC)cc4c3CCN2C1=O (stereo partly specified)	-	-	-	.	.
Cc1cccc(C(=O)Nc2cc(S(=O)(=O)N3CCOCC3)ccc2N2CCCCC2)c1	-	-	-	.	.
COC(=O)[C@]12CCCCC=C1N(Cc1ccc3c(c1)OCO3)C(=O)[C@H](CC(=O)NCc1ccc(C)o1)C2	-	-	.	.	.
O=C(Nc1cccs1)Nc1c(F)c(F)c(F)c(F)c1F	-	-	-	.	.
